This is part of a sample that, as a whole, favours compounds with a hit. Of some 83,000 tested, about 20% had one in any assay.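 How to read the values: 0–100, growth inhibition (40 = 60% inhibited); 0, no net growth; -100 to 0, cell death (-40 = 40% of starting cells died; -100 = all dead).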 The source made the active and inactive calls. How the source made its calls: active means growth percent below 10; inactive means the rest.
What was measured:
Experiment in all cases: NCI-60 one-dose screen, 48 h (100 = growth as untreated, 0 = no growth, -100 = all killed)
HOP-92 NSCLC = settings: 10 µM unless noted
COLO 205 colon = settings: 10 µM
MALME-3M melanoma = settings: 10 µM unless noted
SNB-75 CNS = settings: 10 µM unless noted
SNB-19 CNS = settings: 10 µM unless noted
U251 CNS = settings: 10 µM unless noted
SK-MEL-2 melanoma = settings: 10 µM unless noted
TK-10 renal = settings: 10 µM unless noted
ACHN renal = settings: 10 µM unless noted
SR leukemia = settings: 10 µM
RPMI-8226 leukemia = settings: 10 µM unless noted
T-47D breast = settings: 10 µM unless noted
MDA-MB-435 melanoma = settings: 10 µM unless noted
HCT-116 colon = settings: 10 µM unless noted
SK-MEL-5 melanoma = settings: 10 µM unless noted
EKVX NSCLC = settings: 10 µM unless noted
CCRF-CEM leukemia = settings: 10 µM unless noted
IGROV1 ovarian = settings: 10 µM
NCI-H522 lung = settings: 10 µM unless noted

Measured: growth

O=C(O)c1cccc(CCl)c1
inactive: HOP-92 NSCLC 84.3% | COLO 205 colon 106% | MALME-3M melanoma 110% | SNB-75 CNS 87.2% | SNB-19 CNS 114% | U251 CNS 96.7% | SK-MEL-2 melanoma 103% | TK-10 renal 97.5% | ACHN renal 100% | SR leukemia 89.5% | RPMI-8226 leukemia 105% | T-47D breast 96.3% | MDA-MB-435 melanoma 104% | HCT-116 colon 96.7%

N#Cc1ncc(/N=C/c2ccc(N(CCCl)CCCl)cc2)s1
inactive: HOP-92 NSCLC 78.5% | COLO 205 colon 99.4% | SNB-75 CNS 61.6% | U251 CNS 80.5% | SK-MEL-5 melanoma 88.4% | EKVX NSCLC 91.2% | TK-10 renal 92.8% | ACHN renal 33.8% | CCRF-CEM leukemia 56.2% | SR leukemia 12.7% | IGROV1 ovarian 90% | MDA-MB-435 melanoma 87.8% | HCT-116 colon 71.6%

CC(C)(O)/C=C/C(=O)[C@](C)(O)[C@H]1[C@H](O)C[C@@]2(C)[C@@H]3CC=C4[C@@H](C=C(O)C(=O)C4(C)C)[C@]3(C)C(=O)C[C@]12C
active: NCI-H522 lung -74.7% | COLO 205 colon -52.3% | MALME-3M melanoma -66.5% | SNB-75 CNS -86.6% | SNB-19 CNS -53.1% | U251 CNS -77.5% | SK-MEL-5 melanoma -78.4% | SK-MEL-2 melanoma -43.6% | EKVX NSCLC -10.9% | TK-10 renal -54.9% | ACHN renal -29.9% | CCRF-CEM leukemia -29.1% | SR leukemia -7.28% | RPMI-8226 leukemia -53.8% | IGROV1 ovarian -70.3% | T-47D breast -15.3% | MDA-MB-435 melanoma -52.1% | HCT-116 colon -53.5%

Nc1cccc2c1Oc1ccccc1O2
inactive: HOP-92 NSCLC 80.3% | MALME-3M melanoma 97.3% | SNB-75 CNS 133% | SNB-19 CNS 114% | U251 CNS 99.6% | SK-MEL-5 melanoma 86% | EKVX NSCLC 99.7% | TK-10 renal 115% | ACHN renal 99.2% | CCRF-CEM leukemia 87.7% | SR leukemia 102% | RPMI-8226 leukemia 95.9% | T-47D breast 115% | MDA-MB-435 melanoma 105% | HCT-116 colon 93.3%
active: IGROV1 ovarian 2.63%

Cc1cc([N+](=O)[O-])c(Cl)cc1NS(=O)(=O)c1ccccc1
inactive: COLO 205 colon 91.9% | MALME-3M melanoma 37.9% | SNB-75 CNS 64.1% | SNB-19 CNS 79.1% | SK-MEL-2 melanoma 55.5% | TK-10 renal 110% | ACHN renal 83.1% | SR leukemia 64.3% | RPMI-8226 leukemia 37.3% | IGROV1 ovarian 85% | T-47D breast 59.5%
active: HOP-92 NSCLC -3.58%

NC(Cc1ccc(O)cc1)C(=O)N/N=C/c1ccc(N(CCCl)CCCl)cc1 (stereo not given)
inactive: HOP-92 NSCLC 82.1% | COLO 205 colon 112% | SNB-75 CNS 70.2% | SNB-19 CNS 92.5% | U251 CNS 76.7% | SK-MEL-5 melanoma 88.9% | SK-MEL-2 melanoma 72.8% | EKVX NSCLC 92.7% | TK-10 renal 115% | ACHN renal 75.1% | CCRF-CEM leukemia 27.9% | SR leukemia 18% | IGROV1 ovarian 63.4% | MDA-MB-435 melanoma 84.7% | HCT-116 colon 84%

O=c1cc[nH]c(=O)o1
inactive: HOP-92 NSCLC 118% | COLO 205 colon 104% | MALME-3M melanoma 95.2% | SNB-75 CNS 84.7% | SNB-19 CNS 108% | U251 CNS 102% | SK-MEL-5 melanoma 105% | SK-MEL-2 melanoma 93.3% | TK-10 renal 84.1% | ACHN renal 115% | SR leukemia 94.7% | RPMI-8226 leukemia 93.1% | IGROV1 ovarian 104% | T-47D breast 96.3% | MDA-MB-435 melanoma 111% | HCT-116 colon 98.1%

CN1CCN(C(=O)COc2ccc(/C=C3\CC4C5CC=C6CC(Cl)CCC6(C)C5CCC4(C)C3=O)cc2)CC1 (stereo not given)
inactive: NCI-H522 lung 61.5% | COLO 205 colon 60.5% | MALME-3M melanoma 73.8% | SNB-75 CNS 86.8% | SNB-19 CNS 98% | SK-MEL-5 melanoma 80.4% | SK-MEL-2 melanoma 89.8% | EKVX NSCLC 68.2% | TK-10 renal 88.2% | ACHN renal 80.1% | RPMI-8226 leukemia 53.5% | IGROV1 ovarian 86.6% | T-47D breast 71.2% | MDA-MB-435 melanoma 56.6%
active: SR leukemia 0.223%

O=CN1N=C(c2ccccc2)CC1c1sc(N(CCCl)CCCl)nc1Cl (stereo not given)
inactive: NCI-H522 lung 70.8% | COLO 205 colon 95.5% | MALME-3M melanoma 111% | SNB-75 CNS 72% | SNB-19 CNS 90.9% | U251 CNS 96.5% | SK-MEL-5 melanoma 98.5% | SK-MEL-2 melanoma 77.2% | EKVX NSCLC 89.5% | TK-10 renal 121% | ACHN renal 90.9% | CCRF-CEM leukemia 104% | SR leukemia 91.2% | IGROV1 ovarian 96% | MDA-MB-435 melanoma 99.2% | HCT-116 colon 89.4%

From PubChem BioAssay (NCI)
